In PubChem BioAssay:
Unmarked numbers belong to inactive results. The source made the active and inactive calls. Cut-off read from the data, not from the text of the source, unless noted: active = inhibition above about 25%; inactive = the rest.

What was measured:
[1] = target: Nuclear receptor coactivator 3 (Homo sapiens) (UniProt Q9Y6Q9); assay: SRC3 coactivator transcriptional activity inhibitors, confirmation, cell-based, luminescence, quadruplicate (AID 588792;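 active = mean inhibition over 43.08%, the solvent-only control mean plus 3 SD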;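 note: 0% = DMSO treated cells and 100% = gossypol at 36 µM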); conditions: HEK293 GAL4-SRC3 luciferase reporter, at 3.6 µM, stronger effect = higher value
[2] = system: transactivating tegument protein VP16 (Human herpesvirus 1), Gal4-VP16 luciferase reporter; assay: VP16 transactivation inhibitors, counter-screen for SRC3 inhibitor project, cell-based, luminescence, high throughput (AID 588794; in the data active = inhibition above about 30%); conditions: mammalian cells, VP16-driven luciferase reporter luminescence; at 3.6 µM; stronger effect = higher value
[3] = target: Nuclear receptor coactivator 1 (Homo sapiens) (UniProt Q15788); assay: SRC1 coactivator transcriptional activity inhibitors, confirmation, cell-based, luminescence, quadruplicate (AID 588820;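 active = mean inhibition above 46.68%, the untreated control wells mean plus 3 SD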;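 note: 0% = DMSO wells and 100% = gossypol 36 µM treated wells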); conditions: HEK293 GAL4-SRC1 luciferase reporter, at 3.6 µM, stronger effect = higher value
[4] = VP16 transactivation inhibitors, counter-screen for SRC1 inhibitor project, cell-based, luminescence, high throughput (AID 588824); conditions: cell-based VP16 transactivation luciferase luminescence; at 3.6 µM; stronger effect = higher value
[5] = StAR promoter reporter inhibitors, counter-screen for LRH-1 inverse agonist project, cell-based, luminescence, high throughput (AID 651611; in the data active = inhibition above about 28%); conditions: StAR promoter luciferase reporter counterscreen, at 3.6 µM, stronger effect = higher value
[6] = target: Nuclear receptor subfamily 5 group A member 2 (Homo sapiens) (UniProt O00482); assay: LRH-1 (NR5A2) inverse agonists, retest, confirmation, cell-based, luminescence (AID 651613; in the data active = inhibition above about 42%;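 note: HEK293T cells co-transfected with LRH-1 and StAR promoter luciferase reporter; 0% = vehicle wells and 100% = parental cells lacking receptor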); conditions: cell-based LRH-1 luciferase reporter, inverse agonism; at 3.6 µM; stronger effect = higher value
[7] = target: Steroidogenic factor 1 (Homo sapiens) (UniProt Q13285); assay: SF1 (NR5A1) inverse agonists, counter-screen for LRH-1 inverse agonist project, cell-based, luminescence, high throughput (AID 651614; in the data active = inhibition above about 44%;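 note: cells cotransfected with StAR promoter reporter and SF1 expression vector; 0% = vehicle on cells with receptor and 100% = vehicle on cells lacking receptor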); conditions: cell-based SF1 luciferase reporter, at 3.6 µM, stronger effect = higher value
[8] = VP16 transactivation reporter inhibitors, counter-screen for LRH-1 inverse agonist project, cell-based, luminescence, high throughput (AID 651615; in the data active = inhibition above about 33%); conditions: Gal4-VP16 luciferase reporter cells, at 3.6 µM, stronger effect = higher value

Chain of Nuclear receptor coactivator 1 (Homo sapiens) (Q15788 whole entry, looked up, the tested form may be a part): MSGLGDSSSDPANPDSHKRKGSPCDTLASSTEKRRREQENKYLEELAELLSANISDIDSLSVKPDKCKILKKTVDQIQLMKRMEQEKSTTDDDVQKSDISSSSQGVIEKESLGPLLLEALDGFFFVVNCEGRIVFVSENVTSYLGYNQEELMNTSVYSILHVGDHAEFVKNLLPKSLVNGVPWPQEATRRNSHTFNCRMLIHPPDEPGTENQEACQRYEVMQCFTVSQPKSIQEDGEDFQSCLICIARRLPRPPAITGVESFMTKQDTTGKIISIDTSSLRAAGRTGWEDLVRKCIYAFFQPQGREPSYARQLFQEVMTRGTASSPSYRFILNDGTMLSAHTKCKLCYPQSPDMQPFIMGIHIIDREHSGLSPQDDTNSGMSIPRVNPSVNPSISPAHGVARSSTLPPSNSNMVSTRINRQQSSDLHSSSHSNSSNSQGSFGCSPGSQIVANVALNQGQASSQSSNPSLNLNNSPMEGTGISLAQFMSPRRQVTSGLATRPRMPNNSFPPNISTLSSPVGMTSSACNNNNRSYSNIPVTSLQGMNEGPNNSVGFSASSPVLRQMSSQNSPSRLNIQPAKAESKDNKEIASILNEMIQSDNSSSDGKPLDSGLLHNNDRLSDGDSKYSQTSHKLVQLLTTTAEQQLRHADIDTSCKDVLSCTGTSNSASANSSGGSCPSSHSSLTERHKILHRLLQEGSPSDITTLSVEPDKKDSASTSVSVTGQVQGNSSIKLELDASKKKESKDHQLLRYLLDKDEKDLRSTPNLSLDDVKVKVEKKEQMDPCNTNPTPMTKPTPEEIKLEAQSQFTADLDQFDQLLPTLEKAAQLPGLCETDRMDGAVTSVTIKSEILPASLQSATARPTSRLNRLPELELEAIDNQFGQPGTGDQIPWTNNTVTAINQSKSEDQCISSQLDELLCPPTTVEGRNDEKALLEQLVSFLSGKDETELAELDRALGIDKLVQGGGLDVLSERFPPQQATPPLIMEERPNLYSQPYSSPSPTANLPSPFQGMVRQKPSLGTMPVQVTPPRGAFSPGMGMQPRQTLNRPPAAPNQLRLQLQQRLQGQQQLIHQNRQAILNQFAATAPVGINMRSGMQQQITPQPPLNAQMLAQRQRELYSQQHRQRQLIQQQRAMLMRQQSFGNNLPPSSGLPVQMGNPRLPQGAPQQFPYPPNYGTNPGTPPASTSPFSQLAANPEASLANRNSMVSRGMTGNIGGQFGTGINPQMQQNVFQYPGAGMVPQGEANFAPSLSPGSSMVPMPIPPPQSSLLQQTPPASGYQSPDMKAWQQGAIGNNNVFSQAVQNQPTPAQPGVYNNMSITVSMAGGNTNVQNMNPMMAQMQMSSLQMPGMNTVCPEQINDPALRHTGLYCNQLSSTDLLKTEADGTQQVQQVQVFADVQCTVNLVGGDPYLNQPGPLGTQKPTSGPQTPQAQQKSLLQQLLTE
Chain of Nuclear receptor coactivator 3 (Homo sapiens) (Q9Y6Q9 whole entry, looked up, the tested form may be a part): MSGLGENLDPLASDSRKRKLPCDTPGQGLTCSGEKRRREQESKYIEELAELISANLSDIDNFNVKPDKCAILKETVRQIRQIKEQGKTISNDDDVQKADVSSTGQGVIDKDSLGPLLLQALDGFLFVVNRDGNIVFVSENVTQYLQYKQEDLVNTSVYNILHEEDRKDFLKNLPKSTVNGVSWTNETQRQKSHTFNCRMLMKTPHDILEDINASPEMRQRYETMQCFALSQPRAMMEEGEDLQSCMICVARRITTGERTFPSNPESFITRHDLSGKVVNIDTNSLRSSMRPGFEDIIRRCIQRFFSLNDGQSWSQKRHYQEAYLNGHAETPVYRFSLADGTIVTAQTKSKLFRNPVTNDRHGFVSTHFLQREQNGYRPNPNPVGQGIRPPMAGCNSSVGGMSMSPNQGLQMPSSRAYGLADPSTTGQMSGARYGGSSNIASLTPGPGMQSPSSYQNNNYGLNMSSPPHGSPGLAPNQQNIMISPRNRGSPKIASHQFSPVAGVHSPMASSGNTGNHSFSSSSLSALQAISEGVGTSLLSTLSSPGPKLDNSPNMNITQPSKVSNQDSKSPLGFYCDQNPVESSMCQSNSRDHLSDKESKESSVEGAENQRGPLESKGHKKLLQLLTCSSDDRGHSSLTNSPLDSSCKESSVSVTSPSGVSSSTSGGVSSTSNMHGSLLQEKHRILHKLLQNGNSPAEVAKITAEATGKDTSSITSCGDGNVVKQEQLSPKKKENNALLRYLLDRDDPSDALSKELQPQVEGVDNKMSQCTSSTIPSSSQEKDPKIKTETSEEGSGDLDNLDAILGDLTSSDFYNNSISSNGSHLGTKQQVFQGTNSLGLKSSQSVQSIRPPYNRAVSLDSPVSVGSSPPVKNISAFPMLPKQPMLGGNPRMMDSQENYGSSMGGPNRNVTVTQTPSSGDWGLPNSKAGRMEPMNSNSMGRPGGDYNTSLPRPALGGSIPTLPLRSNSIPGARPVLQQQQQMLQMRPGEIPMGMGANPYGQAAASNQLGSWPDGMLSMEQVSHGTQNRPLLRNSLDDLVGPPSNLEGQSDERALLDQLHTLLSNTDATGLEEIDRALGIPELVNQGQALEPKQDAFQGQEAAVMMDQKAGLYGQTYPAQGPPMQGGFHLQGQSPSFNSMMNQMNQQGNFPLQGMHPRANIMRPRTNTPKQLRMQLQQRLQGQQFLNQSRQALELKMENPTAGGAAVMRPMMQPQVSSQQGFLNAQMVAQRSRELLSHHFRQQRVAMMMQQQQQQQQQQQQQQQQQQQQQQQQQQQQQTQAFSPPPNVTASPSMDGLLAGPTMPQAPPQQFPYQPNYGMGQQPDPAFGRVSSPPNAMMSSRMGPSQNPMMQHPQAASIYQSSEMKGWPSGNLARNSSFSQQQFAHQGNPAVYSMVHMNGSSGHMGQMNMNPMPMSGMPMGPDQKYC
Chain of Nuclear receptor subfamily 5 group A member 2 (Homo sapiens) (O00482 whole entry, looked up): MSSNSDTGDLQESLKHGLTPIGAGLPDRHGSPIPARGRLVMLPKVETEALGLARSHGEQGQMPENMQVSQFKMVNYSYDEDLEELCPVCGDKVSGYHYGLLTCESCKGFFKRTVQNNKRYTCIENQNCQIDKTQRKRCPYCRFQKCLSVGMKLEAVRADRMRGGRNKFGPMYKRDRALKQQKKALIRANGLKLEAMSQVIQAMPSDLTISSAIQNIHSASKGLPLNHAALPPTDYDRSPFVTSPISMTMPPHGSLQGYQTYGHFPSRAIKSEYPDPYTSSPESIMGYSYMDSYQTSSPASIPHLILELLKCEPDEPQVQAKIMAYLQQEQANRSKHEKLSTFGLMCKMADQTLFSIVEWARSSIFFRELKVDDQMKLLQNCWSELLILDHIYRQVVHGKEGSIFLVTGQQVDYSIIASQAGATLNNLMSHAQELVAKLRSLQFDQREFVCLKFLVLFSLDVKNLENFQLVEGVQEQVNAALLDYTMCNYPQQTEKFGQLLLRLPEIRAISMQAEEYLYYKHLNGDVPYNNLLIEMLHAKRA
Chain of Steroidogenic factor 1 (Homo sapiens) (Q13285 whole entry, looked up, the tested form may be a part): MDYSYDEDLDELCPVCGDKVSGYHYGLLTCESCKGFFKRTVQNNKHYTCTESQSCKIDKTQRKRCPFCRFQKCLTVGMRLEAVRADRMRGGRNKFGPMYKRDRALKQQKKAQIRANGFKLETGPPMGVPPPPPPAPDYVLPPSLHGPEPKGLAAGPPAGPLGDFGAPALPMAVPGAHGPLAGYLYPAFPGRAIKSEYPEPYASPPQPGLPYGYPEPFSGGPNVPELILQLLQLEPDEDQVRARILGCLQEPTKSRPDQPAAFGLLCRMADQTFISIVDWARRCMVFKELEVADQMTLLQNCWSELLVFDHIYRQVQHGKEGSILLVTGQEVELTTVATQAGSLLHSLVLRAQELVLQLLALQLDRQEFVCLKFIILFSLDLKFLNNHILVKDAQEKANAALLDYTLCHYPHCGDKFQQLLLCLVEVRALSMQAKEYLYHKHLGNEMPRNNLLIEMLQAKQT

SMILES | inhibition [1] | inhibition [2] | inhibition [3] | inhibition [4] | inhibition [5] | inhibition [6] | inhibition [7] | inhibition [8]
CC[n+]1c(C=C2C=C(C)OC(C)=C2)sc2ccccc21 | 42.2% | 67.2% (active) | 40.9% | 71.5% (active) | 70.3% (active) | 108% (active) | 85% (active) | 92.9% (active)
NC1=C(Br)C(=O)c2ncccc2C1=O | 72.1% (active) | 60.8% (active) | 49.1% (active) | 54.8% (active) | 70.9% (active) | 92.9% (active) | 84.3% (active) | 79.3% (active)
COc1ccc(C(=O)Nc2cnn(Cc3ccc(Cl)cc3)c2)cc1OC | 26.3% | 52.7% (active) | 23.3% | 51% (active) | 45% (active) | 51.8% (active) | 64% (active) | 63.1% (active)
COc1ccccc1NC(=S)NN=C(C)c1ccccn1 | 4.97% | 65.2% (active) | -16.5% | 64% (active) | 81.8% (active) | 98.4% (active) | 85.8% (active) | 70.8% (active)
CCC[N+]1(CC#CCC(c2ccccc2)c2ccccc2)CCCCC1 | 28.8% | 40.3% (active) | 21.4% | 53.2% (active) | 24.2% | 104% (active) | 67.9% (active) | 73.6% (active)
CCN(CC)CCn1c2ccccc2c2cnc(N)c(C#N)c21 | 5.22% | 35.2% (active) | 30.1% | 50.6% (active) | 35.7% (active) | 65.8% (active) | 57.4% (active) | 74.8% (active)
CCn1cc(/C=C/c2cc[n+](C)cc2)c2ccccc21 | 21.5% | 38.4% (active) | 3.02% | 47.3% (active) | 40.5% (active) | 65.9% (active) | 66.8% (active) | 57.1% (active)
CC(=NNC(=S)Nc1ccccc1Cl)c1ccccn1 | 41.9% | 71.8% (active) | 18.6% | 73% (active) | 84.3% (active) | 106% (active) | 91.1% (active) | 83.9% (active)
COc1ccc(-n2cc(-c3ccc(C)cc3)[n+]3c2SCC3)cc1 | 30.8% | 55.1% (active) | 22.8% | 51% (active) | 40.9% (active) | 83.5% (active) | 75.1% (active) | 74.9% (active)
C[n+]1c(-c2ccccc2)cc2c(=Cc3ccccc3)c3ccccc3n21 | 39.3% | 70.3% (active) | 27.9% | 63.3% (active) | 54.9% (active) | 98.1% (active) | 87.2% (active) | 84.3% (active)
COc1cccc(/C=N/NC(=O)c2ccc(-c3ccccc3)cc2)c1O | 28.9% | 39.8% (active) | 37.3% | 40.6% (active) | 48.9% (active) | 81% (active) | 36.4% | 80.1% (active)
O=c1c2ccccc2sc2ccc(C#CC3(O)CCCCC3)cc12 | 87.4% (active) | 84.4% (active) | 76.2% (active) | 75% (active) | 84.3% (active) | 56% (active) | 76.5% (active) | 71.2% (active)
OCC1OC(n2cnc3c(NCc4ccco4)ncnc32)C(O)C1O (stereo not drawn) | 71.1% (active) | 53.4% (active) | 33.5% | 48.7% (active) | 65.1% (active) | 60.3% (active) | 85.7% (active) | 67.7% (active)
CCCOC(c1ccccc1)(c1ccc(C(F)(F)F)cc1)C(Oc1nc(C)cc(C)n1)C(=O)O (stereo not drawn) | 51.2% (active) | 67% (active) | 51.6% (active) | 68.1% (active) | 75.5% (active) | 96.3% (active) | 90.2% (active) | 75.5% (active)
CCc1ccc(/C=C/c2c[nH]c3ccccc23)[n+](CC)c1 | 29.8% | 43.6% (active) | 24.4% | 58% (active) | 39.4% (active) | 87.6% (active) | 74% (active) | 75.8% (active)
COC(C(=O)C(O)C(C)O)C1Cc2cc3cc(OC4CC(OC5CC(O)C(O)C(C)O5)C(O)C(C)O4)c(C)c(O)c3c(O)c2C(=O)C1OC1CC(OC2CC(OC3CC(O)C(OC)C(C)O3)C(O)C(C)O2)C(O)C(C)O1 (stereo not drawn) | 93.6% (active) | 93.9% (active) | 78% (active) | 92.2% (active) | 93.6% (active) | 109% (active) | 97.2% (active) | 99.4% (active)
